Data taken from PubChem BioAssay (NCI).
“And” between values parts separate entries of the source, which are not always exact repeats. Equal values may be shown once. This is part of a sample that, as a whole, favours compounds with a hit. Of some 83,000 tested, about 20% had one in any assay.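 Growth was measured after 48 h exposure to one concentration of compound in 96-well plates. Values under 10 count as active.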 The source made the active and inactive calls.

Experiments:
Assay in all cases: NCI-60 one-dose screen, 48 h (100 = growth as untreated, 0 = no growth, -100 = all killed)
Settings in all cases: 10 µM unless noted
[1] = system: DU-145 prostate
[2] = system: K-562 leukemia
[3] = system: MALME-3M melanoma
[4] = system: MDA-MB-231 breast
[5] = system: RXF 393 renal
[6] = system: SF-268 CNS
[7] = system: SF-295 CNS
[8] = system: SF-539 CNS
[9] = system: UACC-257 melanoma
[10] = system: M14 melanoma

Measured: growth

NS(=O)(=O)c1cc2c(cc1Cl)NC(C(Cl)Cl)NS2(=O)=O (stereo not given)
inactive: [1] 108% and 112% | [2] 97% and 93.9% | [3] 107% | [4] 105% and 108% | [5] 112% and 128% | [6] 107% and 104% | [7] 118% and 111% | [8] 104% | [9] 84.4% and 95% | [10] 97.5% and 107%

CN(C)CCCN1c2ccccc2Sc2ccc(Cl)cc21
inactive: [1] 101% and 113% and 111% | [2] 51.6% and 120% and 58.2% | [3] 90.2% and 111% and 76.7% | [4] 67.7% and 108% and 72.3% | [5] 52% and 84.6% and 82% | [6] 83% and 104% and 83.6% | [7] 95.3% and 160% and 81% | [8] 90.5% and 98.8% and 88.8% | [9] 78% and 106% and 115% | [10] 31% and 102% and 81%

O=[N+]([O-])c1ccccc1/C=N\Nc1ccccc1
inactive: [1] 97.7% and 103% | [2] 37.9% and 40.2% | [3] 98.7% and 116% | [4] 74.1% and 65% | [5] 110% and 105% | [6] 78.5% and 89.5% | [7] 102% and 76.9% | [8] 88.1% and 106% | [9] 94.3% and 103% | [10] 50.1% and 70.9%

O=C(CN1CCN(c2cc3c(cc2F)c(=O)c(C(=O)O)cn3C2CC2)CC1)Nc1ccc(Cl)cc1
inactive: [1] 99.1% and 103% | [2] 68.1% and 67.9% | [3] 91.8% and 91.1% | [4] 60.2% and 70.1% | [5] 74.7% and 84.3% | [6] 91.2% and 92.5% | [7] 87.9% and 96.6% | [8] 86.9% and 85.6% | [9] 57% and 88.4% | [10] 81.8% and 92%

Cn1cnc([N+](=O)[O-])c1Sc1ncnc2nc[nH]c12
inactive: [1] 44.5% | [2] 20.4% and 23.6% | [3] 75.5% and 93.8% | [4] 31.3% and 57.8% | [5] 79.5% and 94.4% | [6] 69.1% and 49.2% | [7] 33.5% and 31.1% | [8] 37.8% and 33.3% | [9] 73.4% and 98.4% | [10] 30.3% and 21.4%

NC(=O)NO
inactive: [1] 110% and 56.7% | [2] 113% and 77% | [3] 102% and 57.8% | [4] 98.8% and 84.4% | [5] 116% and 25.5% | [6] 102% and 70.4% | [7] 99.4% and 50.3% | [8] 104% and 47.4% | [9] 102% and 44% | [10] 104%

CCc1c(CC(=O)O)c2cc(C)ccc2n1Cc1ccc(Cl)cc1
inactive: [1] 106% and 105% | [2] 152% | [3] 95.1% and 200% | [4] 110% and 100% | [5] 76.8% | [6] 96.3% and 99.4% | [7] 91.6% and 84.9% | [8] 97.4% and 90.2% | [9] 87.7% | [10] 101% and 85.4%

O=Nc1ccc(O)cc1
inactive: [1] 97.1% and 114% | [2] 109% and 98.1% | [3] 107% and 135% | [4] 84.9% and 68.5% | [5] 99.3% and 112% | [6] 88.7% and 93.4% | [7] 99.5% and 105% | [8] 90.2% and 91.5% | [9] 108% and 96.8% | [10] 97.8% and 102%

COc1cc2c(Nc3ccc(Cl)c(Cl)c3F)ncnc2cc1OCC1C[C@@H]2CN(C)C[C@@H]2C1 (stereo not given in full)
active: [2] -39.5% and -0.692% | [3] -93.5% and -34.7% | [4] -87.5% and -9.5% | [5] -95.2% and -65.2% | [7] -93.6% and -55.7% | [9] -87.8% and -64% | [10] -71.1% and -62.8%
-83.6% (active) and 25.4% (inactive): [1]
-70.2% (active) and 24% (inactive): [6]
-93.9% (active) and 17.5% (inactive): [8]

Cc1c(Cl)cccc1NCN1C(=O)c2ccccc2C1=O
inactive: [1] 115% | [2] 109% | [3] 104% | [4] 121% | [5] 107% | [6] 107% | [7] 102% | [8] 102% | [9] 100% | [10] 110%

O=C(Oc1cccc(OC(=O)c2ccccc2)c1)c1ccccc1
inactive: [1] 111% and 105% | [2] 79.3% and 88.5% | [3] 119% and 110% | [4] 96.2% and 107% | [5] 121% | [6] 92% and 94.7% | [7] 103% and 99% | [8] 96.8% and 96.1% | [9] 111% | [10] 116% and 99.4%

O=C1NC(=O)C2(CCc3ccccc32)N1 (stereo not given)
inactive: [1] 123% and 102% | [2] 116% and 83.6% | [3] 97% and 96.7% | [4] 106% and 97.2% | [5] 95.3% | [6] 99% and 107% | [7] 96.5% and 96% | [8] 90% and 105% | [9] 107% and 86.1% | [10] 107% and 96.5%

O=[N+]([O-])c1ccc(/C=N\NC(=S)Nc2ccc(F)cc2)cc1
inactive: [1] 102% and 87.1% | [2] 104% | [3] 92.6% | [4] 77.5% and 77.6% | [5] 98% and 105% | [6] 102% and 99.8% | [7] 102% | [8] 102% and 58.6% | [9] 91.4% and 104% | [10] 113% and 96.8%

CCN(CC)CCCC(C)Nc1ccnc2cc(Oc3ccccc3)ccc12 (stereo not given)
1.73% (active) and 41.2% (inactive): [2]
inactive: [1] 91.4% and 87.4% | [3] 78% and 89.4% | [4] 40.1% and 34.1% | [5] 17.8% and 70.7% | [6] 54.5% and 67.1% | [7] 81.5% and 74.9%
active: [8] 1.83% and 4.93% | [9] -67.2% and -56.4% | [10] -43.4% and -81.6%
